This is an account of results in PubChem BioAssay (NCI).

Among the test systems are NCI-H23 lung; NCI-H226 lung; NCI-H322M lung; HOP-62 NSCLC; HOP-92 NSCLC; NCI-H522 lung; A549/ATCC NSCLC; 786-0 renal; COLO 205 colon; DU-145 prostate; K-562 leukemia; MALME-3M melanoma; MDA-MB-231 breast; RXF 393 renal; SF-268 CNS; SF-295 CNS; SF-539 CNS; UACC-257 melanoma; M14 melanoma.
What all share (assay): NCI-60 one-dose screen, 48 h (100 = growth as untreated, 0 = no growth, -100 = all killed)
Settings in all cases: 10 µM unless noted

Compounds without any hit were thinned out: in the full panel of roughly 83,000, 20% have a hit.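 Single-concentration screen, 48 h exposure, 96-well plates. Endpoint: percent growth. Below 10 = active.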 A number with no mark means an inactive call. Active and inactive are the calls of the source.

For `O=C(Nc1cccc(-c2ccc(N3CCOCC3)nn2)c1)Nc1cccc(C(F)(F)F)c1`, the growth is 70.4% in the experiment on NCI-H23 lung; 61.8% in the experiment on NCI-H226 lung; 89.6% in the experiment on NCI-H322M lung; 76.8% in the experiment with HOP-62 NSCLC; 58.6% with HOP-92 NSCLC; 46.4% with NCI-H522 lung. Besides, the growth with A549/ATCC NSCLC is 56.4%; with 786-0 renal, 92.1%; in the experiment with COLO 205 colon it was 81%; in the experiment with DU-145 prostate, 80.5%; in the experiment on K-562 leukemia, 46.1%; with MALME-3M melanoma it was 89.5%. For the same compound, the growth is 80.1% in the experiment with MDA-MB-231 breast; 81.5% with RXF 393 renal; 91.2% in the experiment on SF-268 CNS; 52% in the experiment with SF-295 CNS; 89.1% in the experiment with SF-539 CNS; 69.7% with UACC-257 melanoma. In the experiment on M14 melanoma, the growth was 63.1%.

On to `CC(C)(Sc1cc(C(C)(C)C)c(OC(=O)CCCC(=O)O)c(C(C)(C)C)c1)Sc1cc(C(C)(C)C)c(OC(=O)CCCC(=O)O)c(C(C)(C)C)c1`, for which the growth in the experiment on NCI-H23 lung is 29.5%; with NCI-H226 lung, 64.8%; with NCI-H322M lung it was 49.5%; in the experiment on HOP-62 NSCLC, 38%; with HOP-92 NSCLC, 73%; with NCI-H522 lung it was 37.8%. For the same compound, the growth in the experiment with A549/ATCC NSCLC was 21.4%; with 786-0 renal, 49.7%; in the experiment on DU-145 prostate, 51.4%; in the experiment with K-562 leukemia, 35.1%; in the experiment with MALME-3M melanoma, 46.2%; with MDA-MB-231 breast it was 57.8%. Besides, the growth in the experiment with RXF 393 renal was 37.6%; with SF-268 CNS it was 28.6%; with SF-295 CNS, 33.7%; in the experiment with SF-539 CNS it was 6.97% (active); in the experiment on UACC-257 melanoma, 46.7%; in the experiment with M14 melanoma it was 45.5%.

As for `COc1cc(C2c3cc(OC(C)=O)c(OC)cc3CC3C(=O)OCC32)ccc1OC(C)=O` (stereo unspecified), the growth with NCI-H23 lung was 105%; in the experiment on NCI-H226 lung, 107%; with NCI-H322M lung, 115%; in the experiment with HOP-62 NSCLC, 91.8%; with HOP-92 NSCLC, 53.7%; with NCI-H522 lung it was 105%. The growth with A549/ATCC NSCLC is 104%; with 786-0 renal it was 96.4%; with COLO 205 colon, 119%; in the experiment on DU-145 prostate, 115%; with K-562 leukemia it was 115%; with MALME-3M melanoma, 112%. The growth was 105% in the experiment on MDA-MB-231 breast; 115% in the experiment on RXF 393 renal; 111% with SF-268 CNS; 112% in the experiment on SF-295 CNS; 99.4% in the experiment on SF-539 CNS; 103% in the experiment on UACC-257 melanoma. The growth in the experiment on M14 melanoma is 106%.

As to `O=C1/C(=C\c2ccc3nccnc3c2)SC(=S)N1CCc1ccc(O)cc1`, the growth in the experiment on NCI-H23 lung is 98.2%; with NCI-H226 lung it was 96%; in the experiment with NCI-H322M lung it was 103%; in the experiment with HOP-62 NSCLC, 108%; with HOP-92 NSCLC, -3.77% (active); in the experiment with NCI-H522 lung, 65.9%. The growth in the experiment with A549/ATCC NSCLC was 101%; in the experiment with 786-0 renal, 60.6%; in the experiment on COLO 205 colon, 119%; in the experiment on DU-145 prostate it was 59.6%; in the experiment on K-562 leukemia, 96.9%; with MALME-3M melanoma, 75.7%. Further, the growth with MDA-MB-231 breast was 88.7%; in the experiment with RXF 393 renal, 93%; in the experiment on SF-268 CNS, 90.8%; in the experiment on SF-295 CNS, 105%; in the experiment on SF-539 CNS, 82.2%; in the experiment with UACC-257 melanoma, 81.9%. The growth in the experiment with M14 melanoma is 85.5%.

Consider `NC(=O)CSc1oc(-c2ccccc2)nc1S(=O)(=O)c1ccc(Br)cc1`, for which the growth in the experiment with NCI-H23 lung is 79.8%; in the experiment on NCI-H226 lung, 54.7%; with NCI-H322M lung, 89.8%; in the experiment on HOP-62 NSCLC, 73.9%; in the experiment with HOP-92 NSCLC, 5.26% (active); in the experiment on NCI-H522 lung it was 70.1%. Besides, the growth with A549/ATCC NSCLC is 74.5%; in the experiment with 786-0 renal, 25.9%; with COLO 205 colon, 107%; with DU-145 prostate, 85.6%; with K-562 leukemia, 91.7%; in the experiment with MALME-3M melanoma it was 59.4%. The growth with MDA-MB-231 breast was 52.7%; in the experiment on RXF 393 renal, 46.5%; in the experiment on SF-268 CNS, 72.6%; in the experiment with SF-295 CNS, 80.7%; in the experiment on SF-539 CNS, 45.7%; with UACC-257 melanoma, 84.7%. Besides, the growth in the experiment with M14 melanoma is 83.5%.

For `COc1ccc2c(c1)c(-c1nc(-c3c[nH]c4ccncc34)cs1)cn2C`, the growth is 46.3% with NCI-H23 lung; 48.7% in the experiment with NCI-H226 lung; -31% (active) in the experiment with NCI-H322M lung; -82.7% (active) in the experiment on HOP-62 NSCLC; 35.8% with HOP-92 NSCLC; -71.3% (active) in the experiment on NCI-H522 lung. The growth was -85.9% (active) in the experiment on A549/ATCC NSCLC; -91.6% (active) in the experiment on 786-0 renal; -81.7% (active) in the experiment with COLO 205 colon; -68% (active) in the experiment on DU-145 prostate; -60.8% (active) in the experiment with K-562 leukemia; -92.9% (active) with MALME-3M melanoma. Moreover, the growth is -81.8% (active) in the experiment with MDA-MB-231 breast; -83.8% (active) with RXF 393 renal; -78.7% (active) with SF-268 CNS; -76.1% (active) in the experiment with SF-295 CNS; -96.9% (active) in the experiment with SF-539 CNS; -79% (active) in the experiment on UACC-257 melanoma. For the same compound, the growth with M14 melanoma was -84% (active).

As to `Clc1ccc(/C=N\N=C\c2ccc(Cl)c(Cl)c2)cc1Cl`, the growth in the experiment on NCI-H23 lung is 84.9%; in the experiment with NCI-H226 lung it was 104%; with NCI-H322M lung it was 102%; with HOP-62 NSCLC, 95.8%; in the experiment with HOP-92 NSCLC it was 88.6%; with NCI-H522 lung it was 77.4%. The growth was 87.2% in the experiment with A549/ATCC NSCLC; 97.3% in the experiment on 786-0 renal; 90.8% in the experiment with COLO 205 colon; 3.88% (active) in the experiment on DU-145 prostate; 88.8% in the experiment on K-562 leukemia; 125% with MALME-3M melanoma. Also, the growth in the experiment with MDA-MB-231 breast is 80.6%; with RXF 393 renal it was 79.3%; in the experiment with SF-268 CNS, 91.9%; with SF-295 CNS it was 81.1%; with SF-539 CNS, 102%; in the experiment on UACC-257 melanoma, 106%. For the same compound, the growth in the experiment with M14 melanoma is 88.6%.

Turning to `N=C(N)c1ccc(-c2ccc(-c3ccccc3)o2)cc1`, the growth in the experiment on NCI-H23 lung is 3.73% (active); in the experiment with NCI-H226 lung, -26.4% (active); in the experiment on NCI-H322M lung it was -37.8% (active); with HOP-62 NSCLC it was -50.7% (active); in the experiment with HOP-92 NSCLC, -59.5% (active); in the experiment on NCI-H522 lung, -82.6% (active). Besides, the growth in the experiment with A549/ATCC NSCLC was -30.1% (active); in the experiment with 786-0 renal, -86% (active); in the experiment on COLO 205 colon it was -87.7% (active); with DU-145 prostate, -11.2% (active); with K-562 leukemia, -33.2% (active); in the experiment with MALME-3M melanoma it was -81.5% (active). For the same compound, the growth with MDA-MB-231 breast was -58.2% (active); in the experiment on RXF 393 renal it was -76.3% (active); in the experiment on SF-268 CNS, -31.1% (active); in the experiment on SF-295 CNS, -70.4% (active); with SF-539 CNS, -83.7% (active); in the experiment with UACC-257 melanoma, -72.4% (active). In addition, the growth in the experiment on M14 melanoma was -91.3% (active).
